The nature of the assay: NCI Yeast Anticancer Drug Screen. Data for the rad50EPP+ strain (AID 151).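 Note: 0% = growth of vehicle-treated control cultures.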 The note with it: S. cerevisiae rad50 mutant strain, active compounds read high. The procedure: Growth inhibition of yeast strains with defined genetic alterations is measured as a screen for potential anti-cancer activity. Selected strains with alterations in DNA damage repair or cell cycle control were exposed to compounds and growth inhibition was measured relative to vehicle treated controls. The strain used in this assay is rad50EPP+

Compounds without any hit were thinned out: in the full panel of roughly 79,000, 15% have a hit. A number with no mark means an inactive call. Activity calls are given as the source filed them. Cut-off read from the data, not from the text of the source: active = growth inhibition above about 70%; inactive = the rest.

In the case of `CN(C)C[C@H]1CC[C@@H](CN(C)C)C1=O`, the growth inhibition was 16% (at 1.2 µM); 12% (at 3.7 µM); 27% (at 11.0 µM); 50% (at 33.0 µM); 84% (active) (at 100.0 µM).

For `Cc1[nH]c2ccccc2c1C(c1ccc(N)cc1)c1c(C)[nH]c2ccccc12`, the growth inhibition was 4% (at 1.2 µM); -4% (at 3.7 µM); -4% (at 11.0 µM); -2% (at 33.0 µM); -8% (at 100.0 µM).

`CCN(CC)[P+](c1ccccc1O)(N(CC)CC)N(CC)CC`: the growth inhibition by setting is: (at 1.2 µM) -35%; (at 3.7 µM) -26%; (at 11.0 µM) -33%; (at 33.0 µM) -31%; (at 100.0 µM) -34%.

Turning to `O=[n+]1c2ccc(Cl)cc2n([O-])c2ccc(Cl)cc21`, the growth inhibition (at 1.2 µM) was 9%; the growth inhibition (at 3.7 µM) is 18%; the growth inhibition (at 11.0 µM) was 35%; the growth inhibition (at 33.0 µM) is 57%; the growth inhibition (at 100.0 µM) is 74% (active).

On to `CC(=O)[O][Bi]([c]1ccccc1)[c]1ccccc1`, for which the growth inhibition by setting is: (at 1.2 µM) 31%; (at 3.7 µM) 39%; (at 11.0 µM) 18%; (at 33.0 µM) 20%; (at 100.0 µM) 24%.

`O=[N+]([O-])C(=C(Sc1ccccc1)Sc1ccccc1)C(Cl)=C(Cl)Cl`: the growth inhibition (at 1.2 µM) is 9%; the growth inhibition (at 3.7 µM) is 20%; the growth inhibition (at 11.0 µM) was 36%; the growth inhibition (at 33.0 µM) is 49%; the growth inhibition (at 100.0 µM) was 48%.

Take `Cc1cc(I)ccc1N`: the growth inhibition is, setting by setting: (at 1.2 µM) -24%; (at 3.7 µM) -11%; (at 11.0 µM) -8%; (at 33.0 µM) 20%; (at 100.0 µM) 74% (active).

For `C[C@@H]1C[C@H]2[C@@H]3CCC4=CC(=O)C=C[C@]4(C)[C@@]3(Cl)[C@@H](Cl)C[C@]2(C)[C@@]1(O)C(=O)COP(=O)(O)O`, the growth inhibition was -3% (at 1.2 µM); -8% (at 3.7 µM); -3% (at 11.0 µM); 3% (at 33.0 µM); 5% (at 100.0 µM).
